Measured values as given in PubChem BioAssay (NCATS).
Records with an inconclusive call do not appear. The source made the active and inactive calls. Calls come from the whole dose curve; as a rule, active = well fitted inhibition curve with a large enough effect; inconclusive = small, poorly fitted or top-dose-only effect; inactive = flat fitted curve, though single readings scatter.

Experiments:
Assay in all cases: Cytotoxic Profiling of Annotated Libraries Using Quantitative High-Throughput Screening (AID 1296008); note: nearly all actives have a fitted effect of over 60% in size
Settings in all cases: Five cell lines viability, CellTiter-Glo ATP luminescence, 48-72 h; max response: stronger effect = lower value
CRL-7250 = system: CRL-7250
Method in brief: (§1)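 Cells exposed to compounds for 48 or 72 hr at 37 degrees Celsius. Viability read as ATP-coupled luminescence with CellTiter-Glo after 10 min at room temperature.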

HEK293 = system: HEK293
Method in brief: as §1

HaCat = system: HaCat
Method in brief: as §1

KB-3-1 = system: KB-3-1
Method in brief: as §1

NIH3T3 = system: NIH3T3
Method in brief: as §1

Measured: max response
% is set by controls: 0 for no effect and ±100 for the full control effect.

CC[C@@H]1C(=O)O[C@]23C=C[C@@H]4C(C(=O)OC)=CO[C@H](O[C@@H]12)[C@@H]43
inactive: CRL-7250 -23.4% | HEK293 -18.1% | HaCat | KB-3-1 -9.89% | NIH3T3 1.97%

NC(Cc1c[nH]c2ccc(O)cc12)C(=O)O (stereo not given)
inactive: CRL-7250 -7.16% | HEK293 -8.59% | HaCat 0.887% | KB-3-1 | NIH3T3

CC(C)[C@@](O)(c1ccc2cc(OC(F)F)c(OC(F)F)cc2c1)c1cn[nH]n1
inactive: CRL-7250 -0.82% | HEK293 -10.2% | HaCat -0.148% | KB-3-1 5.26% | NIH3T3

COc1cc(/C=C/C(=O)O[C@@H]2C[C@](O)(C(=O)O)C[C@@H](O)[C@H]2O)ccc1O
inactive: CRL-7250 -5.29% | HEK293 -0.759% | HaCat | KB-3-1 | NIH3T3 1.32%

C=C1C(=O)O[C@@H]2C[C@]3(C)[C@@H](CCC(C)=O)[C@@H]3C[C@H]12
inactive: CRL-7250 4.44% | HEK293 -12.9% | HaCat | KB-3-1 2.7% | NIH3T3

C=CC1(C)CC=C2C(CCC3C(C)(C(=O)O)CCCC23C)C1 (stereo not given)
inactive: CRL-7250 4.68% | HEK293 -4.6% | HaCat | KB-3-1 7.47% | NIH3T3 -6.29%

C=CC(C)(O)C1CC2C3(C)CCCC(C)(C)C3C(O)C(O)C2(C)O1 (stereo not given)
inactive: CRL-7250 -10.8% | HEK293 3.38% | HaCat | KB-3-1 | NIH3T3 -13.6%

COc1c(O[C@@H]2O[C@H](CO)[C@@H](O)[C@H](O)[C@H]2O)c(CCC(=O)O)cc2ccoc12
inactive: CRL-7250 -9.14% | HEK293 -0.3% | HaCat | KB-3-1 2.96% | NIH3T3 0.4%
